From PubChem BioAssay AID615 (Sanford-Burnham Center for Chemical Genomics, 2007)
Hit rate of the full screen: of about 21,000 compounds, fewer than 10 were called active.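 Rule for the calls: active = inhibition above 50% at the 20 µM single-dose screen; inactive = the rest.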 These entries were drawn from the full list.

target: Alkaline phosphatase, tissue-nonspecific isozyme (Homo sapiens) (UniProt P05186); assay: human TNAP enzyme inhibitors, primary screen, biochemical, colorimetric, p-nitrophenol readout (AID 615); details: purified TNAP, pNPP hydrolysis, absorbance 405 nm; at 20 µM; hits give high values;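 note: 0% = DMSO only wells and 100% = 1 mM levamisole wells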
Sequence (P05186 whole entry, looked up): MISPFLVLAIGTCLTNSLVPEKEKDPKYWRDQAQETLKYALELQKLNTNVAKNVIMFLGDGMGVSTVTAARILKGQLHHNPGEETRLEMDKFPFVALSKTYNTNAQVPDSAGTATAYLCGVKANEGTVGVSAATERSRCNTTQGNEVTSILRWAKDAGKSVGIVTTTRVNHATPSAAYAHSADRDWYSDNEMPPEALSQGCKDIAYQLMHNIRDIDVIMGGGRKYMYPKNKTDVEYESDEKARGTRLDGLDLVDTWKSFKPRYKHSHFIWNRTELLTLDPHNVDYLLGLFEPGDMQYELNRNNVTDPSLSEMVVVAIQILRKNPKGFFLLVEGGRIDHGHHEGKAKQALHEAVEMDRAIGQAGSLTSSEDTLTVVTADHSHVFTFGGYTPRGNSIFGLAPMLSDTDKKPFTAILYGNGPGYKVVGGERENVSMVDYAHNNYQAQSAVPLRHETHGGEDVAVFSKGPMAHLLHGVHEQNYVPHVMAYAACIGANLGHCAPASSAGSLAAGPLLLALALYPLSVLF

inhibition, inactive:
Cc1cc(C)nc(SCc2ccccc2C#N)n1 1.7%
COc1ccccc1Nc1ncc(C(C)=O)c(C)n1 1.9%
O=C(O)CN(Cc1ccco1)S(=O)(=O)c1ccccc1 0%
CCC(=O)Nc1ccc(C(=O)Nc2ccc3c(c2)C(=O)N(CC2CCCO2)C3=O)cc1 (stereo unspecified) 3.2%
CCCc1cc(=O)n2[nH]c(SCc3ccccc3)nc2n1 4.4%
N#Cc1nc(-c2ccc(OCc3ccccc3)cc2)oc1NCCCN1CCOCC1 4%
O=S(=O)(NCc1cccnc1)c1ccc(Br)s1 2.9%
Cc1ccc(C(=O)N2CCN(C3CCCCC3)CC2)s1 2.5%
COC(=O)c1cc(NC(=O)CN2CCC(C(N)=O)(N3CCCCC3)CC2)cc(C(=O)OC)c1 -6.8%
COc1cccc(NC(=O)c2ccccc2SC)c1 0.3%
COC(=O)c1ccc2c(c1)S(=O)(=O)NC(=NCCCN1CCOCC1)S2 3.7%
O=C(c1ccco1)N(Cc1nc2ccccc2c(=O)[nH]1)C1CCCC1 -5.2%
Cc1ccccc1OCCC(=O)Nc1c(C)n(C)n(-c2ccccc2)c1=O 0%
Cc1cc(C)c(C(=O)CN2C(=O)CCC2=O)cc1C 5%
O=S(=O)(c1ccccc1)N(CC(O)CN1CCCCC1)c1ccccc1 (stereo unspecified) -1.4%
COC(=O)c1ccccc1NC(=O)c1ccccc1NS(C)(=O)=O 8.2%
COC(=O)c1cc(Cl)c(NC(=O)c2ccco2)cc1OC -4.4%
COc1cc(OC)cc(C(=O)Nc2ncc3c(n2)CC(C)(C)CC3=O)c1 3.1%
CC1CCCCC1NC(=O)CSc1nnc(N)s1 (stereo unspecified) 0%
COc1ccc(CNC(=O)c2cc3c(=O)n4ccccc4nc3n(CC3CCCO3)c2=N)cc1 (stereo unspecified) 0.4%
COc1c(F)c(F)c(-c2csc(N)n2)c(F)c1F 1%
COC(=O)c1cccc(NC(=O)CSc2nc(C)cc(=O)[nH]2)c1 6.2%
CC(NCCO)C(=O)C12CC3CC(CC(C3)C1)C2 (stereo unspecified) 6.7%
CCn1nc(NC(=O)c2ccco2)c2cc3ccc(C)cc3nc21 4.2%
COc1ccc(CNC2CCCCC2)cc1 3.7%
CC(C)[C@H](NC(=O)Nc1ccc(S(N)(=O)=O)cc1)C(=O)O 4.9%
O=S(=O)(NCc1ccc2c(c1)OCO2)c1cccc2nsnc12 5.8%
Cc1ccc(S(=O)(=O)N2CCOCC2)cc1C(=O)NCc1ccc(F)cc1 0%
O=C(NCC1CCCO1)C(C(=O)c1ccccc1)n1cc(Cl)ccc1=O (stereo unspecified) 6.1%
Cc1nnc(N(Cc2ccco2)C(=O)c2ccno2)s1 1.8%
O=C(Nc1ccc2c(c1)OCCO2)c1ccncc1 3.7%
CCOC(=O)c1sc(/N=C/Nc2nc(C)c(C(=O)OCC)s2)nc1C 0%
COc1ccc(N(Cc2cc3cc(OC)ccc3[nH]c2=O)S(C)(=O)=O)cc1 2.6%
O=C(CSc1ncccn1)NCCc1ccccc1 1.9%
CC12CCC(C(=O)N(CCC#N)CCC#N)(CC1=O)C2(C)C (stereo unspecified) 5.5%
CNC(=O)CSc1nnc(CCc2ccccc2)n1-c1ccccc1 -9%
O=C(CCCOc1ccccc1)Nc1cccc(C(=O)O)c1 7.6%
CC(C)C[C@H](NC(=O)NCCc1ccc(Cl)cc1)C(=O)O 2.2%
Cc1cc(C)c2nc(SCCC#N)nc(C)c2c1 -0.5%
CCCCn1nnnc1NCc1cc(OC)c(OC)c(OC)c1 -0.6%
C=CCn1c(COc2ccccc2)nnc1SCC(=O)NCC(=O)OCC -6.9%
CC(=O)Cc1nsc(NC(=O)c2ccc(COc3ccc(C)cc3)o2)n1 1.5%
Cc1cc(NC(=O)c2cnn3cccnc23)n(-c2ccccc2)n1 3.9%
Cc1ccc(S(=O)(=O)N2CCC(C(=O)N[C@@H](C)C(=O)NCCc3ccccc3)CC2)cc1 -7.1%
CCC(CC)C(=O)Nc1cc(C(=O)OC)cc(C(=O)OC)c1 4.4%
CC(=O)N1CCN(CCN=CC2=C(O)CC(C)(C)CC2=O)CC1 5.5%
Cc1ccc2c(C(=O)CN3CCCC3)c(C)[nH]c2c1 -14.5%
O=C(O)CN(Cc1ccco1)S(=O)(=O)c1ccc(F)cc1 0.4%
COc1ccc(NC2CC(=O)N(C)C2=O)cc1 (stereo unspecified) 3.1%
Cc1occc1C(=O)Nc1cccc(Cn2cccn2)c1 -2.4%
CC(=O)OCc1cc(=O)n(C)c(=O)n1C 1.6%
Nc1nnnn1/N=C/c1cccs1 0%
CC(C)c1nc(-c2ccccn2)no1 2.2%
CSCCC(NC(=O)c1ccc(=O)n(C)n1)c1nc2ccccc2[nH]1 (stereo unspecified) -0.4%
CCc1ccccc1N(CC(=O)N1CCN(c2ccccc2F)CC1)S(C)(=O)=O 3.4%
Cc1cccc(N(CC(O)CN(C)C)S(=O)(=O)c2ccccc2)c1 (stereo unspecified) 6%
CC(=O)Nc1nc(C)c(Cc2ccccc2)c(=O)[nH]1 0%
CC(C)C(c1nnnn1C1CCCC1)N1CCN(c2ccccc2F)CC1 (stereo unspecified) 4.1%
O=C(NC(c1ccccc1)c1ccccc1)N1CCN(CCO)CC1 5.5%
c1ccc(-n2ncc(-c3nn[nH]n3)n2)cc1 1.2%
COc1ccc(C2/C(=C(/O)c3ccc(OC(C)C)cc3)C(=O)C(=O)N2CCCN2CCOCC2)cc1 (stereo unspecified) 2.6%
CCCOc1ccc(CN(CCO)CCO)cc1C(=O)OC 8.5%
CCC(=O)Nc1cccc(NC(=O)CSc2nnnn2C2CCCC2)c1 4.5%
CCOC(=O)N1CCN(Cc2oc(CO)cc(=O)c2O)CC1 4.3%
Cc1ccc(-n2c(Cc3cccs3)nnc2SCC(=O)OC(C)C)cc1 -1%
CCc1nnc(NC(=O)CSc2nnc(-c3ccncc3)n2Cc2ccccc2)s1 5.3%
Cn1c(=O)c2c(nc(Br)n2CCSc2nc3ccccc3o2)n(C)c1=O 0%
COc1ccc(CCNS(=O)(=O)c2ccc(F)cc2)cc1OC 3.6%
Nc1nonc1-c1nc2ccccc2n1Cc1ccc(F)cc1 -0.2%
COCCCn1c2nc3ccccc3nc2c2c(=O)n(Cc3ccc(Cl)cc3)c(C)nc21 7.2%
CN1CCN(C(=O)C2C3C=CC(C3)C2C(=O)O)CC1 (stereo unspecified) 3.6%
CCCCC(=O)N1CC2(C)CN(C(=O)CCCC)CC(C)(C1)C2=O -3.1%
O=C(CSc1nnc(-c2cccs2)n1Cc1ccco1)c1ccc2c(c1)OCO2 1.9%
COc1ccc(/C(O)=C2/C(=O)C(=O)N(CCCN(C)C)C2c2ccccc2)cc1OC (stereo unspecified) 2.9%
CCCCC(=O)Nc1ccc2c(c1)OCCO2 -5.8%
CC(=O)C1=C(O)C(=O)N(c2ccc(S(N)(=O)=O)cc2)C1c1ccccc1F (stereo unspecified) 0.8%
CCOC(=O)c1c(-n2cnnn2)sc(C)c1C 3.1%
Cn1c2c(c(=O)n(C)c1=O)CN(Cc1ccco1)CN2 -1.5%
Cc1ccc(NC(=O)N2CCC(C(=O)NCc3ccc(F)cc3)CC2)cc1 6.4%
Cc1ccccc1C(=O)Nc1cccc(-c2nnc(SCC(=O)O)n2C)c1 1.1%
Cc1ccc2[nH]c3c(c2c1)CN(C(=O)CN1CCN(c2ccccc2)CC1)CC3 2.7%
CC(=O)N(CN1C(=O)C2CC=CCC2C1=O)c1cccc(Cl)c1 (stereo unspecified) 7.2%
COc1ccc(C2/C(=C(/O)c3ccccc3)C(=O)C(=O)N2c2ncccn2)cc1OC (stereo unspecified) -1.7%
COc1ccc(C(CNC(=O)c2cccnc2SC)N2CCOCC2)cc1 (stereo unspecified) -2%
CCCCNc1nc2c(c(=O)[nH]c(=O)n2C)n1CCOc1ccccc1 4.2%
CC(=O)c1cc(-c2ccccc2)[nH]c1N1CCCC1 0.8%
O=C(C1CCCO1)N1CCC(c2nc3ccccc3[nH]2)CC1 (stereo unspecified) 5.7%
O=C1Nc2ccccc2C12Nc1ccccc1S2 (stereo unspecified) 2%
Cc1ccc(-c2c3c(=O)n(C)c(=O)n(C)c3cn2-c2ccccc2O)cc1 1.8%
Cc1ccccc1-n1c(SCC(=O)NCc2cccs2)nnc1-c1ccncc1 -7.5%
CCc1nnc(NC(=O)c2c(O)c3c([nH]c2=O)CCCC3)s1 6.2%
COc1ccccc1CNC(=O)C1CCN(S(C)(=O)=O)CC1 7.2%
COc1ccc(NC(=O)c2c(C)oc3c2CCCC3)cc1 5.5%
Cc1nc2nc(CSc3nc4ccccc4s3)cc(=O)n2[nH]1 1.3%
CCOC(=O)C1CCCCN1Cc1ccc(OC)c(OC)c1OC (stereo unspecified) 6.8%
CS(=O)(=O)N(CC(=O)N1CCN(Cc2ccc3c(c2)OCO3)CC1)c1ccc2c(c1)OCO2 -15%
Cc1cc(C(=O)COC(=O)c2cccs2)c(C)n1-c1c(C)n(C)n(-c2ccccc2)c1=O 4.7%
CCCOP(=O)(c1ccc(N(C)C)cc1)C(O)c1cc(OC)c(OC)c(OC)c1 (stereo unspecified) 12.9%
COc1ccc(CCNC(=O)CSc2nnc(-c3cccc(F)c3)o2)cc1OC -1.5%
COc1ccc(CCN(C)CCN2C(=O)c3ccccc3C2=O)cc1OC -0.3%
Cc1ccc(C(=O)NC2CCN(C(=O)N3CCOCC3)CC2)cc1 7%
